# Data: PubChem BioAssay (NCATS)
# Results filed as inconclusive are left out. A call without a number means that no potency is given here. Activity calls are given as the source filed them. Unless noted, calls follow the shape of the dose curve; as a rule, active = well fitted curve in the direction sought with a large enough effect; inconclusive = small, poorly fitted or top-dose-only effect, or another doubt; inactive = no such curve, though single readings can be large; an effect the other way counts as inactive or inconclusive.
# Legend:
# [1] = Dual reporter qHTS for antagonist of Pregnane X Receptor (hPXR) against the NCATS DSHEA and TCM libraries: Fluorescence Readout (AID 1920061)
# Outline: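 HepG2 hPXR-Luc, 2000 cells/well, charcoal-stripped FBS medium; 5 h attach; RIF 2 uM final; 24 h 37C/5% CO2; CellTiter-Fluor 1 h, fluor 405/540; ONE-Glo 30 min RT, lum.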
# [2] = qHTS drug screen for cell cycle checkpoint inhibitors in PARPi-resistant BRCA-mutant ovarian cancer cell lines. (AID 1963452; calls by dose curve; also: potency is read from the fitted curve at half-maximal effect); settings: PEO1/OlaR viability, CellTiter-Glo luminescence, 96 h; for Z-AUC: stronger effect = lower value
# Outline: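 PEO1, PEO4 and PEO1/OlaR ovarian cancer cells, 600 per well, exposed 96 h at 37C to a dilution series. Viability read by CellTiter-Glo luminescence, normalized to DMSO and empty wells; activity summarized as Z-AUC.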
# [3] = qHTS for identification of novel therapeutic agents for treatment of microphthalmiaassociated transcription factor (MiT) renal cell carcinoma (RCC) (AID 1963991; calls by dose curve; also: potency is read from the fitted curve at half-maximal effect); settings: CellTiter-Glo, 48 h; for z-score: stronger effect = lower value
# Outline: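 UOK109/UOK124/UOK145 (TFE3 fusions, three partners); 500 cells/well; MIPE v4.0, 1912 cpds, 11 conc.; 48 h, 37 C; CellTiter-Glo, 15 min RT; lum. Norm.: DMSO 100%, empty 0%.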
# [4] = qHTS profiling for inhibitors of Plasmodium falciparum proliferation (AID 504749); also: nearly all actives have a fitted effect of over 60% in size; settings: P. falciparum in erythrocytes, SYBR Green DNA, 72 h
# Outline: (§1)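 Three-day growth assay of blood-stage parasites in erythrocytes (0.3% parasitemia, 2.5% hematocrit) at 37 C, 5% CO2, quantified by SYBR Green DNA staining after overnight detergent lysis.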
# [5] = test system: 3D7; test: as above; settings: P. falciparum in erythrocytes, SYBR Green DNA, 72 h; series mostly up to 28.7 µM
# Outline: as §1
# [6] = test system: 7G8; test: as above; settings: P. falciparum in erythrocytes, SYBR Green DNA, 72 h; series mostly up to 28.7 µM
# Outline: as §1
# [7] = test system: AA1029; test: as above; settings: P. falciparum in erythrocytes, SYBR Green DNA, 72 h; series mostly up to 28.7 µM
# Outline: as §1
# [8] = test system: ATS189; test: as above; settings: P. falciparum in erythrocytes, SYBR Green DNA, 72 h; series mostly up to 28.7 µM
# Outline: as §1
# [9] = test system: ATS95; test: as above; settings: P. falciparum in erythrocytes, SYBR Green DNA, 72 h; series mostly up to 28.7 µM
# Outline: as §1
# [10] = test system: C2A; test: as above; settings: P. falciparum in erythrocytes, SYBR Green DNA, 72 h; series mostly up to 28.7 µM
# Outline: as §1
# [11] = test system: CP185; test: as above; settings: P. falciparum in erythrocytes, SYBR Green DNA, 72 h; series mostly up to 28.7 µM
# Outline: as §1
# [12] = test system: CP191; test: as above; settings: P. falciparum in erythrocytes, SYBR Green DNA, 72 h; series mostly up to 28.7 µM
# Outline: as §1
# [13] = test system: CP192; test: as above; settings: P. falciparum in erythrocytes, SYBR Green DNA, 72 h; series mostly up to 28.7 µM
# Outline: as §1
# [14] = test system: CP194; test: as above; settings: P. falciparum in erythrocytes, SYBR Green DNA, 72 h; series mostly up to 28.7 µM
# Outline: as §1
# [15] = test system: CP201; test: as above; settings: P. falciparum in erythrocytes, SYBR Green DNA, 72 h; series mostly up to 28.7 µM
# Outline: as §1
# [16] = test system: CP211; test: as above; settings: P. falciparum in erythrocytes, SYBR Green DNA, 72 h; series mostly up to 28.7 µM
# Outline: as §1
# [17] = test system: CP215; test: as above; settings: P. falciparum in erythrocytes, SYBR Green DNA, 72 h; series mostly up to 28.7 µM
# Outline: as §1
# [18] = test system: CP217; test: as above; settings: P. falciparum in erythrocytes, SYBR Green DNA, 72 h; series mostly up to 28.7 µM
# Outline: as §1
# [19] = test system: AS120; test: as above; settings: P. falciparum in erythrocytes, SYBR Green DNA, 72 h; series mostly up to 28.7 µM
# Outline: as §1
# [20] = measured here: PEO1 parental Z-AUC
# [21] = TFE3-RCC UOK109 viability, measured here: UOK109 Z-AUC
# [22] = TFE3-RCC viability, measured here: UOK124 Z-AUC
# [23] = TFE3-RCC viability, measured here: UOK145 Z-AUC
# [24] = at 12.8 µM (top of the series), parasite line A
# [25] = at 12.8 µM (top of the series), parasite line B
# [26] = at 28.7 µM (top of the series), parasite line A
# [27] = at 28.7 µM (top of the series), parasite line B
smiles,measurement,setting,value
Cc1cc(O)c2c(c1)C(=O)c1cc(O)cc(O)c1C2=O,outcome,[1],inactive
O=c1c(O)c(-c2ccc(O)cc2O)oc2cc(O)cc(O)c12,Z-AUC,[2],1.32 (inactive)
same,Z-AUC,[2]; [20],1.13
same,Z-AUC,[2]; measured here: PEO4 Z-AUC,1.21
same,z-score,[3]; [21],0.0602
same,z-score,[3]; [22],0.591
same,z-score,[3]; [23],-0.0945
CCOC(=O)C1=C(O)C(=O)N(Cc2ccccc2)C1,Z-AUC,[2],1.25 (inactive)
same,Z-AUC,[2]; [20],1.01
same,Z-AUC,[2]; measured here: PEO4 Z-AUC,1.38
same,z-score,[3]; [21],0.919
same,z-score,[3]; [22],0.303
same,z-score,[3]; [23],0.693
Nc1cc(C(Cl)=C(Cl)Cl)c(S(N)(=O)=O)cc1S(N)(=O)=O,Z-AUC,[2],1.44 (inactive)
same,Z-AUC,[2]; [20],1.19
same,Z-AUC,[2]; measured here: PEO4 Z-AUC,1.34
same,z-score,[3]; [21],1.83
same,z-score,[3]; [22],0.22
same,z-score,[3]; [23],0.781
same,"activity, negative = inhibition",[4]; [24],-2.96% (inactive)
same,"activity, negative = inhibition",[4]; [25],1.59% (inactive)
same,Potency,[5],inactive
same,Potency,[6],inactive
same,Potency,[7],inactive
same,Potency,[8],inactive
same,Potency,[9],inactive
same,Potency,[10],inactive
same,Potency,[11],inactive
same,Potency,[12],inactive
same,Potency,[13],inactive
same,Potency,[14],inactive
same,Potency,[15],inactive
same,Potency,[16],inactive
same,Potency,[17],inactive
same,Potency,[18],inactive
COc1cc2c(cc1OC)C1CC(=O)C(CC(C)C)CN1CC2 (stereo unspecified),Z-AUC,[2],0.0378 (inactive)
same,Z-AUC,[2]; [20],0.296
same,Z-AUC,[2]; measured here: PEO4 Z-AUC,0.889
same,z-score,[3]; [21],0.853
same,z-score,[3]; [22],0.433
same,z-score,[3]; [23],0.758
same,"activity, negative = inhibition",[4]; [26],3.41% (inactive)
same,"activity, negative = inhibition",[4]; [27],0.311% (inactive)
same,Potency,[5],inactive
same,Potency,[6],inactive
same,Potency,[7],inactive
same,Potency,[19],inactive
same,Potency,[8],inactive
same,Potency,[9],inactive
same,Potency,[10],inactive
same,Potency,[11],inactive
same,Potency,[12],inactive
same,Potency,[13],inactive
same,Potency,[14],inactive
same,Potency,[15],inactive
same,Potency,[16],inactive
same,Potency,[17],inactive
same,Potency,[18],inactive
CC(=O)Nc1ccc(O)cc1,Z-AUC,[2],0.911 (inactive)
same,Z-AUC,[2]; [20],0.308
same,Z-AUC,[2]; measured here: PEO4 Z-AUC,0.415
same,z-score,[3]; [21],1.26
same,z-score,[3]; [22],0.904
same,z-score,[3]; [23],0.696
CCCCc1ccc2nc(NC(=O)OC)[nH]c2c1,Potency,[2],0.0389 µM (active)
same,Z-AUC,[2]; [20],-1.68
same,Z-AUC,[2]; measured here: PEO4 Z-AUC,-1.66
same,Potency,"[3]; TFE3-RCC UOK109 viability, active = Z-AUC below -0.8 in all three lines",0.0166 µM (active)
same,z-score,[3]; [21],-1.8
same,z-score,[3]; [22],-3.11
same,z-score,[3]; [23],-1.73
same,"activity, negative = inhibition",[4]; [24],2.35% (inactive)
same,"activity, negative = inhibition",[4]; [25],6.2% (inactive)
same,Potency,[5],inactive
same,Potency,[6],inactive
same,Potency,[7],inactive
same,Potency,[19],inactive
same,Potency,[8],inactive
same,Potency,[9],inactive
same,Potency,[10],inactive
same,Potency,[11],inactive
same,Potency,[12],inactive
same,Potency,[13],inactive
same,Potency,[14],inactive
same,Potency,[15],inactive
same,Potency,[16],inactive
same,Potency,[17],inactive
same,Potency,[18],inactive
CS(=O)(=O)OCCCCOS(C)(=O)=O,Z-AUC,[2],0.989 (inactive)
same,Z-AUC,[2]; [20],0.976
same,Z-AUC,[2]; measured here: PEO4 Z-AUC,1.46
same,z-score,[3]; [21],1.01
same,z-score,[3]; [22],2.44
same,z-score,[3]; [23],1.02
same,"activity, negative = inhibition",[4]; [26],5.89% (inactive)
same,"activity, negative = inhibition",[4]; [27],-1.27% (inactive)
same,Potency,[5],inactive
same,Potency,[6],inactive
same,Potency,[7],inactive
same,Potency,[19],inactive
same,Potency,[8],inactive
same,Potency,[9],inactive
same,Potency,[10],inactive
same,Potency,[11],inactive
same,Potency,[12],inactive
same,Potency,[13],inactive
same,Potency,[14],inactive
same,Potency,[15],inactive
same,Potency,[16],inactive
same,Potency,[17],inactive
same,Potency,[18],inactive
